From the supplement of paper PMC9950053
Structures can show the parent of a compound that is named as a salt.

The compounds below were run on Danio rerio larvae (5 dpf) (assay: habituation (activity change first vs second 5 min of 1-s interval sound, period 17) minus DMSO control (percentage points); higher = larger habituation measure than DMSO larvae). Conditions: 10 µM; exposure time: 3 h pre-incubation + 3 h imaging.
Method: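 Wild-type 5 dpf zebrafish larvae (n=48 per drug, 96-well plates, 28.5 °C) were exposed to Tocris FDA-approved library compounds at 10 µM (0.1% DMSO) for 3 h before and 3 h during imaging. Images were taken every 6 s during visual (moving coloured lines) and acoustic stimuli, and larvae were tracked with the DeepLabCut-based Z-LaP Tracker. Each behavioural measure is the treated-group mean minus the DMSO vehicle control mean (n=844), in percentage points. This mapping covers compounds with 4-character plate codes.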

Compound	habituation
COc1cc2nc(N3CCN(C(=O)C4COc5ccccc5O4)CC3)nc(N)c2cc1OC (stereo not given) [Doxazosin mesylate]	0.55
OCCOCCN1CCN(C2=Nc3ccccc3Sc3ccccc32)CC1 [Quetiapine hemifumarate]	-4.22
CCCc1nc2c(C)cc(-c3nc4ccccc4n3C)cc2n1Cc1ccc(-c2ccccc2C(=O)O)cc1 [Telmisartan]	-1.73
CC1CNc2c(cccc2S(=O)(=O)N[C@@H](CCCNC(=N)N)C(=O)N2CC[C@@H](C)C[C@@H]2C(=O)O)C1 (stereo not given in full) [Argatroban]	-0.107
CN1CC2c3ccccc3Oc3ccc(Cl)cc3C2C1 (stereo not given) [Asenapine maleate]	-12.6
Cc1nc(-c2ccc(OCC(C)C)c(C#N)c2)sc1C(=O)O [Febuxostat]	-3.37
Cc1ccc(NC(=O)c2ccc(CN3CCN(C)CC3)cc2)cc1Nc1nccc(-c2cccnc2)n1 [Imatinib mesylate]	1.88
NS(=O)(=O)Cc1noc2ccccc12 [Zonisamide]	1.66
Brc1c(NC2=NCCN2)ccc2nccnc12	-6.57
O=C(c1ccc(OCCN2CCCCC2)cc1)c1c(-c2ccc(O)cc2)sc2cc(O)ccc12 [Raloxifene hydrochloride]	-3.07
COc1c(C)c2c(c(O)c1C/C=C(\C)CCC(=O)OCCN1CCOCC1)C(=O)OC2 [Mycophenolate mofetil]	4.4
Nc1cccc2c1CN(C1CCC(=O)NC1=O)C2=O (stereo not given) [Lenalidomide]	-0.218
CN(C)CC/C=C1/c2ccccc2COc2ccc(CC(=O)O)cc21 [Olopatadine hydrochloride]	-0.266
O=C1CCc2cc(OCCCCc3nnnn3C3CCCCC3)ccc2N1 [Cilostazol]	0.0793
CN/C(=N\CCSCc1nc[nH]c1C)NC#N [Cimetidine]	5.23
Clc1ccccc1C(c1ccccc1)(c1ccccc1)n1ccnc1 [Clotrimazole]	-2.1
CCOC(=O)N1CCC(=C2c3ccc(Cl)cc3CCc3cccnc32)CC1 [Loratidine]	-7.35
CCCCC(=O)N(Cc1ccc(-c2ccccc2-c2nnn[nH]2)cc1)[C@H](C(=O)O)C(C)C [Valsartan]	2.48
OC(CNCC(O)C1CCc2cc(F)ccc2O1)C1CCc2cc(F)ccc2O1 (stereo not given) [Nebivolol hydrochloride]	-10.1
CNC(=O)c1ccccc1Sc1ccc2c(/C=C/c3ccccn3)n[nH]c2c1 [Axitinib]	0.305

Compound	habituation
CC(=O)O[C@H]1C(=O)[C@@]2(C)[C@H]([C@H](OC(=O)c3ccccc3)[C@]3(O)C[C@H](OC(=O)[C@H](O)[C@@H](NC(=O)c4ccccc4)c4ccccc4)C(C)=C1C3(C)C)[C@]1(OC(C)=O)CO[C@@H]1C[C@@H]2O [Taxol]	-3.28
Cc1nnc(C(C)C)n1C1C[C@H]2CC[C@@H](C1)N2CC[C@H](NC(=O)C1CCC(F)(F)CC1)c1ccccc1 (stereo in doubt) [Maraviroc]	3.31
CCC(C)(C)C(=O)O[C@H]1C[C@@H](C)C=C2C=C[C@H](C)[C@H](CC[C@@H]3C[C@@H](O)CC(=O)O3)[C@H]21 [Simvastatin]	-1.02
CCCCc1nc(Cl)c(CO)n1Cc1ccc(-c2ccccc2-c2nnn[nH]2)cc1 [Losartan potassium]	1.01
N#Cc1ccc(C(c2ccc(C#N)cc2)n2cncn2)cc1 [Letrozole]	3.66
O=C(NCC1CCCCN1)c1cc(OCC(F)(F)F)ccc1OCC(F)(F)F (stereo not given) [Flecainide acetate]	0.225
NC(=O)c1ncn([C@@H]2O[C@H](CO)[C@@H](O)[C@H]2O)n1 [Ribavirin]	0.859
CN(CCOc1ccc(NS(C)(=O)=O)cc1)CCc1ccc(NS(C)(=O)=O)cc1 [Dofetilide]	5.62
CN1CCC[C@@H]1Cc1c[nH]c2ccc(CCS(=O)(=O)c3ccccc3)cc12 [Eletriptan hydrobromide]	7.41
Cc1c(-c2ccc(O)cc2)n(Cc2ccc(OCCN3CCCCCC3)cc2)c2ccc(O)cc12 [Bazedoxifene acetate]	0.95
CCCN(CCC)S(=O)(=O)c1ccc(C(=O)O)cc1 [Probenecid]	3.79
CCc1c2c(nc3ccc(OC(=O)N4CCC(N5CCCCC5)CC4)cc13)-c1cc3c(c(=O)n1C2)COC(=O)[C@]3(O)CC	9.09
CCCCCOC(=O)Nc1nc(=O)n([C@@H]2O[C@H](C)[C@@H](O)[C@H]2O)cc1F [Capecitabine]	-3.27
Cc1cccc(CN2CCN(C(c3ccccc3)c3ccc(Cl)cc3)CC2)c1 (stereo not given) [Meclizine dihydrochloride]	-12.4
CN1CC[C@@H](NC(=O)Nc2ccc(C#N)cc2)C[C@@H]1c1nc2ccccc2[nH]1	-0.504
CCCCCCCCc1ccc(CCC(N)(CO)CO)cc1	-0.454
CCOC(=O)C1=C(C)NC(C)=C(C(=O)OC)C1c1cccc(Cl)c1Cl (stereo not given) [Felodipine]	-11.4
O=c1[nH]c(=O)n([C@H]2C[C@H](O)[C@@H](CO)O2)cc1C(F)(F)F [Trifluorothymidine]	6.83
C=C1[C@H](CO)[C@@H](O)C[C@@H]1n1cnc2c(=O)[nH]c(N)nc21 [Entecavir]	1.2
COc1cccc2c1C(=O)c1c(O)c3c(c(O)c1C2=O)C[C@@](O)(C(=O)CO)C[C@@H]3O[C@H]1C[C@H](N)[C@H](O)[C@H](C)O1 [Doxorubicin hydrochloride]	0.248
